For test [1], the system named is Saccharomyces cerevisiae BY4741 SeMeCo community. Put plainly: mean cell size (pixel area) (pixels); higher = larger cells. The settings on record: 10 µM; 24 h; SM minimal medium. An outline of the steps: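 Mean cell pixel area per well was determined by automated confocal microscopy with Harmony analysis of paraformaldehyde-fixed cells. The cells, a Saccharomyces cerevisiae BY4741 community of four plasmids that each complement one auxotrophy and carry a fluorescent marker, were incubated for 24 h with drug at a final 10 µM in SM medium in 384-well plates. Numbers are averaged over 3 replicates. Same SeMeCo high-content imaging drug screen: Selleck FDA-approved drugs at 10 µM, 24 h in SM medium, 384-well plates, 3 replicates.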

Test [2] has the same test system. Nature of the test: z-score of prototroph abundance vs DMSO median; higher = larger share of this subpopulation than in DMSO controls. Particulars: 10 µM; 24 h; SM minimal medium; subpopulation (auxotrophy): Prototroph. The essentials: (§1)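 A community of Saccharomyces cerevisiae BY4741 was built from four plasmids that each restored one auxotrophy and encoded a distinct fluorescent protein. Pre-grown overnight to OD600 1.0 and diluted to 0.3, it was dispensed at 70 µl into 384-well plates acoustically predosed with library drugs for a final 10 µM, and grown 24 h in minimal SM medium. Cells were then paraformaldehyde-fixed and imaged by automated confocal microscopy. Thresholds and autofluorescence correction came from single-auxotroph fluorescent strains, and each subpopulation's abundance was scored as a z-score relative to the vehicle-well median.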

For test [3] the test system is unchanged. Nature of the test: z-score of subpopulation abundance vs DMSO median, subpopulation auxotrophic for M; higher = larger share of this subpopulation than in DMSO controls. The settings on record: 10 µM; 24 h; SM minimal medium; subpopulation (auxotrophy): M. An outline of the steps:
as §1

Test [4] shares this test system. Put plainly: z-score of subpopulation abundance vs DMSO median, subpopulation auxotrophic for L; higher = larger share of this subpopulation than in DMSO controls. The settings on record: 10 µM; 24 h; SM minimal medium; subpopulation (auxotrophy): L. The essentials: as §1
Test [5] shares this test system. Nature of the test: z-score of subpopulation abundance vs DMSO median, subpopulation auxotrophic for H; higher = larger share of this subpopulation than in DMSO controls. Particulars: 10 µM; 24 h; SM minimal medium; subpopulation (auxotrophy): H. An outline of the steps: as §1
Test [6] shares this test system. Put plainly: z-score of subpopulation abundance vs DMSO median, subpopulation auxotrophic for LU; higher = larger share of this subpopulation than in DMSO controls. The settings on record: 10 µM; 24 h; SM minimal medium; subpopulation (auxotrophy): LU. The essentials: as §1
For test [7] the test system is unchanged. Put plainly: z-score of subpopulation abundance vs DMSO median, subpopulation auxotrophic for LM; higher = larger share of this subpopulation than in DMSO controls. Particulars: 10 µM; 24 h; SM minimal medium; subpopulation (auxotrophy): LM. The essentials: as §1
Test [8] shares this test system. Nature of the test: z-score of subpopulation abundance vs DMSO median, subpopulation auxotrophic for HU; higher = larger share of this subpopulation than in DMSO controls. The settings on record: 10 µM; 24 h; SM minimal medium; subpopulation (auxotrophy): HU. The essentials: as §1
Test [9] has the same test system. Nature of the test: z-score of subpopulation abundance vs DMSO median, subpopulation auxotrophic for UM; higher = larger share of this subpopulation than in DMSO controls. The settings on record: 10 µM; 24 h; SM minimal medium; subpopulation (auxotrophy): UM. An outline of the steps:
as §1

For test [10] the test system is unchanged. Nature of the test: z-score of subpopulation abundance vs DMSO median, subpopulation auxotrophic for HL; higher = larger share of this subpopulation than in DMSO controls. The settings on record: 10 µM; 24 h; SM minimal medium; subpopulation (auxotrophy): HL. An outline of the steps: as §1
The test system is the same in test [11]. Put plainly: z-score of subpopulation abundance vs DMSO median, subpopulation auxotrophic for HLU; higher = larger share of this subpopulation than in DMSO controls. The settings on record: 10 µM; 24 h; SM minimal medium; subpopulation (auxotrophy): HLU. The essentials: as §1
For test [12] the test system is unchanged. Nature of the test: z-score of subpopulation abundance vs DMSO median, subpopulation auxotrophic for HLM; higher = larger share of this subpopulation than in DMSO controls. The settings on record: 10 µM; 24 h; SM minimal medium; subpopulation (auxotrophy): HLM. The essentials: as §1
The test system is the same in test [13]. Put plainly: z-score of subpopulation abundance vs DMSO median, subpopulation auxotrophic for HUM; higher = larger share of this subpopulation than in DMSO controls. Particulars: 10 µM; 24 h; SM minimal medium; subpopulation (auxotrophy): HUM. The essentials:
as §1

Test [14] shares this test system. Nature of the test: z-score of subpopulation abundance vs DMSO median, subpopulation auxotrophic for LUM; higher = larger share of this subpopulation than in DMSO controls. The settings on record: 10 µM; 24 h; SM minimal medium; subpopulation (auxotrophy): LUM. The essentials: as §1
Test [15] shares this test system. Put plainly: z-score of subpopulation abundance vs DMSO median, subpopulation auxotrophic for HLUM; higher = larger share of this subpopulation than in DMSO controls. The settings on record: 10 µM; 24 h; SM minimal medium; subpopulation (auxotrophy): HLUM. An outline of the steps:
as §1

Test [16] shares this test system. Put plainly: z-score of subpopulation abundance vs DMSO median, subpopulation auxotrophic for U; higher = larger share of this subpopulation than in DMSO controls. The settings on record: 10 µM; 24 h; SM minimal medium; subpopulation (auxotrophy): U. An outline of the steps: as §1
The test system is the same in test [17]. Nature of the test: z-score of subpopulation abundance vs DMSO median, subpopulation auxotrophic for HM; higher = larger share of this subpopulation than in DMSO controls. Particulars: 10 µM; 24 h; SM minimal medium; subpopulation (auxotrophy): HM. The essentials:
as §1

Where a name gives a salt, the structure may show the parent alone. ± gives the standard deviation of the averaged measurements.

Take `Cc1nc(NC(=O)N2CCC[C@H]2C(N)=O)sc1-c1ccnc(C(C)(C)C(F)(F)F)c1` [Alpelisib (BYL719)]: in test [1], the mean cell size is 12.6 ± 0.23. Besides, the “z-score of prototroph abundance” value in test [2] was -0.14. The “z-score of subpopulation abundance” value in [3] was -0.14; in [4] it was -1.04; in [5], 0.36; in test [6], 0.28; in test [7], -1.01; in test [8], 0.49. Moreover, the “z-score of subpopulation abundance” value in test [9] is 0.25; in test [10] it was -0.35; in test [11] it was -0.75; in test [12] it was -0.12; in test [13], 0.48; in test [14], -0.87. Besides, the “z-score of subpopulation abundance” value in [15] is -0.78.

Regarding `COc1cc2c(cc1OC)-c1cc3ccc(OC)c(OC)c3c[n+]1CC2` [Palmatine], in [1], the mean cell size is 12.41 ± 0.069. The “z-score of prototroph abundance” value in test [2] is -0.25. Also, the “z-score of subpopulation abundance” value in test [3] was -0.17; in [4], 2.2; in test [16], -0.98; in test [5], -0.08; in [6] it was -0.2; in [7], 1.94. The “z-score of subpopulation abundance” value in test [8] was -1.11; in test [9], -0.01; in [10] it was 1.04; in [11], 1.86; in test [12] it was 0.37; in test [13] it was 0.8. Also, the “z-score of subpopulation abundance” value in test [15] came out at 1.87.

Consider `COc1ccc2cc([C@H](C)C(=O)O)ccc2c1` [Naproxen], for which the mean cell size in test [1] was 13 ± 0.17. Further, in [2], the “z-score of prototroph abundance” value is 2.14. In addition, the “z-score of subpopulation abundance” value in test [3] is -1.11; in [4] it was -0.03; in [5] it was 0.45; in [6] it was -1.6; in [7] it was -0.86; in test [8], -1.2. Also, the “z-score of subpopulation abundance” value in test [9] is -2.93; in test [10], 0.23; in test [11] it was -0.86; in test [12], 1.33; in [13], -1.97; in test [15], -0.08.

The molecule `CCOc1cc(NC(C)=O)ccc1C(=O)OC` [Ethopabate] registered a mean cell size in test [1] of 12.6 ± 0.26. The “z-score of prototroph abundance” value in test [2] was -0.33. In addition, the “z-score of subpopulation abundance” value in [3] is 0.39; in [4], 0.35; in test [16] it was -0.35; in [5], -0.59; in test [6], 1.2; in test [7], 0.15. In addition, the “z-score of subpopulation abundance” value in test [9] is 0.48; in test [11], -0.1; in test [12], 0.97; in test [13] it was -0.22; in test [14], 0.24; in test [15], 2.14.

In the case of `CCCCN1CCCC[C@H]1C(=O)Nc1c(C)cccc1C` [Levobupivacaine HCl], in test [1], the mean cell size turned out to be 12.4 ± 0.15. The “z-score of prototroph abundance” value in test [2] is 0.73. Further, the “z-score of subpopulation abundance” value in [3] was -1.02; in test [4] it was 0.42; in [16], -0.04; in test [5], -0.68; in test [6] it was -0.09; in test [7], -0.55. The “z-score of subpopulation abundance” value is 0.14 in test [8]; -0.46 in [10]; -0.48 in test [11]; -0.93 in test [12]; -0.73 in test [13]; -0.43 in test [15].

In [1], `CC(C)c1c(C(=O)Nc2ccccc2)c(-c2ccccc2)c(-c2ccc(F)cc2)n1CC[C@@H](O)C[C@@H](O)CC(=O)O` [Atorvastatin Calcium] registered a mean cell size of 12 ± 0.14. Besides, the “z-score of subpopulation abundance” value in test [3] came out at 0.46; in [4] it was 0.91; in [5], 7.9; in [6] it was 2.65; in [7] it was 2.22; in test [8] it was 7.9. Moreover, the “z-score of subpopulation abundance” value stood at 4.62 in test [9]; 6.43 in test [10]; 8.01 in [11]; 9.32 in [12]; 7.67 in test [13]; 4.29 in [14]. Also, in test [15], the “z-score of subpopulation abundance” value was 4.28.

Turning to `Nc1nc(N)c2nc(-c3ccccc3)c(N)nc2n1` [Triamterene], the mean cell size in test [1] is 12.6 ± 0.17. Moreover, in test [2], the “z-score of prototroph abundance” value was 3.28. Further, the “z-score of subpopulation abundance” value in test [3] was 4.86; in [4] it was 3.9; in test [5], 2.44; in test [6], -7.06; in test [17], 3.53; in test [8], -7.52. Also, the “z-score of subpopulation abundance” value in test [9] is -9.3; in test [10], 3.45; in test [11] it was -3.55; in test [12] it was 2.07; in test [13], -6.05; in [14], -4.47. In test [15], the “z-score of subpopulation abundance” value is -1.58.

With `C=CC(C)(O)CCC=C(C)C` (configuration not stated) [Linalool], the “z-score of prototroph abundance” value in [2] is -0.57. The “z-score of subpopulation abundance” value was 0.32 in test [3]; -0.24 in test [4]; 1.02 in test [16]; -0.37 in test [5]; 0.53 in test [6]; -0.19 in test [7]. Also, the “z-score of subpopulation abundance” value in [17] was -0.25; in test [8], 0.69; in test [9], 0.7; in [10], -0.47; in test [11], -0.06; in test [12], -0.24. Also, the “z-score of subpopulation abundance” value in test [13] is -0.24; in [14], -0.39; in test [15], -0.32.

For the origin of these results see the supplement of paper PMC8975748.
